Compound activity (PubChem BioAssay)
Rows were chosen to be rich in hits. Some 4% of all compounds tested hit in one or more screens of this group.
GDH-TPI inh = GDH-TPI coupling enzyme inhibitors, primary screen, artefact control for M. tuberculosis FBA inhibitor project, biochemical, absorbance, full deck. 360,000 compounds, 1.2% hits. inhibition, % at 4.8 µM. AID 588335, 2011. GDH-TPI coupled enzyme counterscreen, NADH absorbance; in the data active = inhibition above about 30%;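 also: 0% = DMSO wells and 100% = wells lacking the enzyme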
Mtb bLac sens = beta-lactam sensitization of Mtb H37Rv, H37Rv; M. tuberculosis H37Rv growth with meropenem, percent inhibition; inhibition, % at 25 µM; 330,000 compounds, 0.27% hits; AID 434955, 2010; call rule not given here;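 also: growth measured after seven days incubation then overnight dye step; 0% = bacteria only wells and 100% = bacteria with antibiotic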
RecA intein inh = Mtb RecA intein splicing inhibitors, primary screen, biochemical, fluorescence, HTS; inhibition, % (test concentration not listed); cell-free RecA intein splicing; 290,000 compounds, 0.75% hits; Protein RecA (Mycobacterium tuberculosis (strain ATCC 25618 / H37Rv)), P9WHJ3; in the data active = inhibition above about 30%;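 also: 0% = vehicle wells and 100% = reference inhibitor control wells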
Mtb FBA inh = Mtb FBA enzyme inhibitors, primary screen, biochemical, fluorescence, strain H37Rv | Fructose-bisphosphate aldolase (Mycobacterium tuberculosis (strain ATCC 25618 / H37Rv)), … | purified M. tuberculosis FBA, fluorescence read-out | inhibition, % at 1 µM | 360,000 compounds, 2.3% hits | AID 588726, 2011; in the data active = inhibition above about 27%;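 also: 0% = vehicle and 100% = reference inhibitor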
Target sequence (P9WQA3 whole entry, looked up): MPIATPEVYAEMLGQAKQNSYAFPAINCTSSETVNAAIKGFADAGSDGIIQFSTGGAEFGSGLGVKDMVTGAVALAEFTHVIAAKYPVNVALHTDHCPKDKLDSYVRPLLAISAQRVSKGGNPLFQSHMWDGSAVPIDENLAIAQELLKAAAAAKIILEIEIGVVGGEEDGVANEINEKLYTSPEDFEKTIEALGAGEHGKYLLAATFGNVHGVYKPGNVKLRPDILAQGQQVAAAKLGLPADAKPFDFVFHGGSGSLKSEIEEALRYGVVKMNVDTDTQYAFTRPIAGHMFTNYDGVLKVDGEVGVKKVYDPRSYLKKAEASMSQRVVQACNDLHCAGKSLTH
Rv3671c protease = Rv3671c serine protease inhibitors, primary screen, biochemical, fluorescence polarization, M. tuberculosis H37Rv | P9WHR9 | inhibition, % at 5.96 µM | 320,000 compounds, 0.048% hits; in the data active = inhibition above about 38%;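 also: extracellular domain of Rv3671c used as enzyme; 0% = enzyme with DMSO and 100% = no enzyme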
UGM FP inh = M. tuberculosis UGM enzyme inhibitors, primary screen, biochemical, fluorescence polarization, single point; purified UGM, fluorescence polarization probe displacement; inhibition, % at 10 µM; 320,000 compounds, 0.06% hits; in the data active = inhibition above about 10%, passing the limit was not always enough
* marks the source's active call; other numbers are inactive results; u = inconclusive; x = not tested or not shown; + = active, no number.

SMILES | GDH-TPI inh | Mtb bLac sens | RecA intein inh | Mtb FBA inh | Rv3671c protease | UGM FP inh
COCCCNc1oc(-c2ccccc2F)nc1C#N | 5 | 3 | 0 | + | 3 | 0
Nc1nnc(CC(=O)N/N=C/c2ccc(-c3cccc(C(=O)O)c3)o2)s1 | 46* | 5 | x | 4 | 0 | 5
CC1=C(C(=O)N(C)C)CC(CC(=O)NCC2CCCCC2)C(=O)N1CCCN1CCCC1=O (stereo unspecified) | 1 | x | x | 2 | x | x
COC(=O)c1nc2nc(-c3cccs3)cc(C(F)(F)F)n2n1 | 18 | 3 | -20 | + | 5 | -1
CCOC(=O)CNC1CC(=O)N(c2ccc(Br)cc2)C1=O (stereo unspecified) | 2 | 2 | -1 | 0 | 4 | 0
CNc1cncc(-c2ccc(CN(C)C)cc2)n1 | 6 | x | x | + | x | x
CCOC(=O)C1=CN(CC)S(=O)(=O)NC1c1cccc(OC)c1 (stereo unspecified) | -5 | x | x | -1 | x | x
COc1ccc(CCNC(=O)c2cc3c(=O)n4ccccc4nc3n(CCCN3CCOCC3)c2=N)cc1 | 13 | 9 | -20 | 14 | -7 | -2
CCCc1cc(=O)[nH]c(SCC(=O)N(C)C2CCCCC2)n1 | -2 | -3 | x | -3 | -3 | 1
COc1ccc(CC(=O)OCC(=O)NC2CCCC(C)C2C)cc1 (stereo unspecified) | 8 | 0 | x | -3 | 1 | 0
COc1c(O)ccc(/C=N/NC(=O)c2ccc3c(c2)OCCO3)c1[N+](=O)[O-] | 62* | -4 | -1 | -2 | -11 | 1
CC1=CC=CC2=NC(=O)CC(C)(C(=O)N(CC(=O)NC(C)C)C3CCCC3)N12 (stereo unspecified) | 15 | u | 2 | 128* | -4 | 0
Nc1ccc2nc(CN3CCOCC3)[nH]c2c1 | 1 | 3 | 42* | 1 | 6 | 1
COc1ccc(C2NC(=O)NC3=C2C(=O)CCC3)cc1 (stereo unspecified) | -2 | 0 | 0 | 0 | 0 | 0
Nc1nc2nc(-c3ccc(Cl)cc3)cc(C(F)(F)F)n2n1 | 1 | -4 | -35 | + | -3 | 0
CCOC(=O)Cn1cc(C(=O)c2ccco2)c2ccccc21 | 20 | -7 | 1 | 4 | -8 | 4
CN(Cc1ccccc1)C1=CC(=[N+]2CCCCC2)CC(C)(C)C1 | 68* | -11 | -2 | -1 | 4 | -2
O=C(Nc1ccc(-c2nc3cc(Cl)ccc3o2)cc1)C1CCCO1 (stereo unspecified) | 11 | -19 | -1 | 4 | 3 | 3
CCNC(=S)NNC(=O)c1cccn(Cc2ccc(Cl)cc2Cl)c1=O | 32* | 0 | -2 | 11 | -1 | 1
CN1C(=O)C(Cc2ccc3c(c2)OCO3)C(=O)N(C)C1=O | x | -5 | 30* | x | -8 | 0
COc1cc(C(=O)OCC(=O)NC2CCCCC2)cc2c1OCCO2 | 1 | 0 | x | 2 | -2 | 2
CNc1cncc(-c2ccoc2)n1 | 6 | x | x | 177* | x | x
CC(=O)OC1=Cc2c(ccc3ccc(=O)oc23)OC1(C)C | 14 | 97 | -11 | 22 | -6 | 0
CC(=O)Nc1cncc(-c2ccc(CN(C)C)cc2)n1 | 6 | x | x | 5 | x | x
CNc1cncc(-c2ccc(CN3CCOCC3)cc2)n1 | 12 | x | x | + | x | x
SMILES | GDH-TPI inh | Mtb bLac sens | RecA intein inh | Mtb FBA inh | Rv3671c protease | UGM FP inh
COc1ccc2cc3cc(C(=O)NCCN4CCN(Cc5ccccc5)CC4)oc3nc2c1 | 20 | 70 | -2 | + | -1 | 1
O=[N+]([O-])c1ccc(O)c(/C=N/Nc2ccccn2)c1 | 38* | 89 | -8 | -7 | 6 | 0
CCC(C)c1ccccc1NC(=O)C(C)OC(=O)c1ccco1 (stereo unspecified) | -5 | -8 | -2 | 0 | 6 | 0
COCCOC(=O)c1c(C)oc2ccc(OC(=O)c3ccco3)cc12 | 2 | 92 | 24 | -1 | 2 | -2
CN(C)CCCNc1oc(-c2cccc(Cl)c2)nc1C#N | 1 | 46 | 1 | 174* | -4 | 1
COc1cccc(C(=O)Nc2nnc(-c3ccccc3)s2)c1 | 36* | 1 | -1 | 19 | x | -4
COc1ccc(/C=N/NC(=O)c2[nH]c3ccc(Br)cc3c2-c2ccccc2)c(C(=O)O)c1OC | 39* | 67 | 8 | 7 | -15 | 0
CN(Cc1nc2ccccc2c(=O)[nH]1)C(=O)c1cc(C2CC2)nn1-c1ccccc1 | -3 | -9 | x | -1 | 4 | 0
COc1cc(C(=O)Nc2cc(-c3cn4cccnc4n3)ccc2C)cc(OC)c1OC | 12 | -7 | -2 | + | 1 | -2
COc1ccc(C(=O)/C=C/Nc2cc(C)on2)c(OC)c1 | 40* | 4 | -4 | 2 | 9 | 1
COCCCNC(=O)c1cccc2c(-c3ccnn3C)coc12 | 0 | x | x | 8 | x | x
COc1ccc2c(c1OC)C(=O)N(c1cccc(/C=C/C(=O)O)c1)C2 | -8 | -2 | 0 | 5 | 0 | 3
CC(=O)Nc1cccc(C(=O)N/N=C/c2c[nH]c3ccccc23)c1 | 20 | -5 | 1 | -1 | -9 | 0
FC(F)(F)c1ccc(C2[C@H]3CN(Cc4cccnc4)[C@H](c4ccccc4)C34CC2(c2cccnc2)C4)cc1 (stereo partly specified) | -4 | 98 | 40* | -2 | -12 | 2
CC(C)(C)C(=O)Nc1ccc(/C=C/C(=O)c2ccco2)cc1 | 49* | 44 | 2 | 2 | 4 | -2
COc1ccc(-c2cc(=O)c3cc(OC)ccc3[nH]2)cc1 | 3 | -10 | -1 | 76* | 2 | -1
COc1ccc(N2C(=O)c3ccccc3NC2c2ccc(OC)c(CSc3ccccn3)c2)cc1 (stereo unspecified) | 11 | 2 | -5 | 22 | 2 | 0
CSc1ncccc1C(=O)N1CCN(S(=O)(=O)c2ccc3c(c2)OCCO3)CC1 | 4 | 2 | x | 0 | 6 | -3
CC(OC(=O)C1CCN(c2ccc(C(F)(F)F)cn2)CC1)C(=O)c1ccccc1 (stereo unspecified) | 1 | -7 | 1 | 4 | -12 | 1
CCN(CC(=O)Nc1ccc(NC(C)=O)cc1)C(=O)c1cccc(S(=O)(=O)N2c3ccccc3CC2C)c1 (stereo unspecified) | 9 | -2 | 5 | 0 | 0 | 2
CCOc1cccc(N)c1 | -1 | 28 | x | 0 | 1 | 2
